HT1080-NT tox – qHTS for induction of synthetic lethality in tumor cells producing 2HG: qHTS for the HT-1080-NT fibrosarcoma cell line | HT-1080-NT fibrosarcoma viability, CellTiter-Glo ATP luminescence, 48 h | Potency, µM (top dose mostly 46.1 µM), for inactives: at the highest dose activity, negative = less viability, actives largely listed as cytotoxic | 1.6% of 360,000 active | AID 686970, 2013;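 also: NT is the 2HG producing partner of a matched IDH1 knockdown line; potency is read from the fitted curve at half-maximal effect; 0% = DMSO-treated cells and -100% = media-only wells without cells; nearly all actives have a fitted effect of over 55% in size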
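A 48-hour cytotoxicity screen used HT-1080-NT cells plated 2 hours before compound delivery. ATP-based CellTiter-Glo luminescence measured viability, normalized to DMSO and no-cell controls.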
KB-V1 cytotox – qHTS assay for MDR1-selective chemotherapeutics: Primary screen using the drug-selected MDR subline cells KB-V1 | KB-V1 MDR cells viability, CellTiter-Glo, 72 h | Potency, µM (highest dose often 46.1 µM), most hits filed as cytotoxic | 3.4% of 400,000 active; also: potency is read from the fitted curve at half-maximal effect; nearly all actives have a fitted effect of over 60% in size
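Potencies derive from concentration-effect curves fitted to normalized luminescence (CellTiter-Glo) of KB-V1 cells treated for 72 h at 37 degrees C in phenol-red-free DMEM containing 10% FBS.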
HT1080 IDH1KD tx – qHTS for induction of synthetic lethality in tumor cells producing 2HG: qHTS for the HT-1080-IDH1KD cell line | Potency, µM (doses to about 46.1 µM), for inactives: at the highest dose activity, negative = toxicity, actives largely listed as cytotoxic | HT-1080 IDH1 knockdown viability, ATP luminescence, 48 h | 2% of 360,000 active;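 also: potency is read from the fitted curve at half-maximal effect; 0% = DMSO wells and -100% = cell-free medium wells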
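Using the IDH1-knockdown HT-1080 line run in the same batch and compound series as the NT line, viability after 48 h at 37 °C was determined by CellTiter-Glo luminescence and expressed as % activity.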
KB-3-1 tox – qHTS assay for MDR1-selective chemotherapeutics: Primary screen using the parental adenocarcinoma cell KB-3-1; KB-3-1 viability, CellTiter-Glo ATP luminescence, 72 h; Potency, µM (titrated, usually from 46.1 µM), most hits filed as cytotoxic; 1.4% of 400,000 active; also: potency is read from the fitted curve at half-maximal effect; nearly all actives have a fitted effect of over 60% in size
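Cells are dispensed, compounds pinned in, plates held at 37 °C for 72 h, then CellTiter-Glo is added and luminescence read after 10 minutes. Cell line: parental KB-3-1 in phenol-red-free DMEM, 10% FBS.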
IL1B secr inh – qHTS for Inhibitors of Inflammasome Signaling: IL-1-beta AlphaLISA Primary Screen. THP-1 LPS/ATP IL-1B secretion, AlphaLISA, 16 h; stronger effect = lower value. activity change, % at 57.5 µM. 4.7% of 360,000 active; in the data active = activity change below about -50%; inconclusive = mostly about -30% to -49%
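Secreted IL-1B measured by AlphaLISA bead assay after 16 h compound exposure of THP-1 cells; compounds (final up to 57.5 uM) added 1 h before LPS (250 ng/mL) and ATP (1.25 mM) stimulation; lower signal means less secretion.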
Active calls of the source: *; i = inactive; u = inconclusive; x = not tested or not shown; [ ] = dose if it differs, or a comment. The list is not random: actives were taken first. Their share in the collection is about 8.8%. Unless noted, calls follow the shape of the dose curve; as a rule, active = well fitted curve in the direction sought with a large enough effect; inconclusive = small, poorly fitted or top-dose-only effect, or another doubt; inactive = no such curve, though single readings can be large; an effect the other way counts as inactive or inconclusive. Unless noted, % is scaled to controls: 0 for no effect and ±100 for the full control effect.

SMILES	HT1080-NT tox	KB-V1 cytotox	HT1080 IDH1KD tx	KB-3-1 tox	IL1B secr inh
COc1cccc(NC(=O)Nc2ccc3nc(C)c(C)nc3c2)c1	8.2%	i	6.5%	i	-17.4
Cc1c(NC(=O)COc2c(F)c(F)c(F)c(F)c2F)c(=O)n(-c2ccccc2)n1C	-2.3%	i	-3.8%	i	-8.5
Cc1cc(CN(C)Cc2ccc(OCC(O)CN(C)Cc3ccccc3)cc2)on1 (stereo not drawn)	-26.4%	i	-2.0%	i	24.7
C=CCn1c(SCc2csc(-c3ccc(C)cc3)n2)nnc1-c1ccccc1OC	-19.7%	13µM*	u	i	u
O=C(c1ccc(CNS(=O)(=O)c2cccc(C(F)(F)F)c2)cc1)N1CCOCC1	0.0%	13µM*	-5.7%	i	-6.0
CCOC(=O)C1(C)C=C(Nc2ccc(NC(C)=O)cc2)C(=O)N1c1ccc(NC(C)=O)cc1 (stereo not drawn)	7.4%	i	3.4%	i	23.0
O=C(c1ccc(NS(=O)(=O)c2cccc(C(F)(F)F)c2)cc1)N1CCCC1	3.6%	x	-11.4%	x	19.6
COc1ccc(NC(=O)OCCn2c([N+](=O)[O-])cnc2C)cc1	u	i	24.2%	u	0.0
Cc1ccc2nc(/N=C(\N)NC(=O)NC3CCCCC3)nc(C)c2c1	14.6µM*	u	23.1µM*	u	-55.4*
CCCCn1c(SCC(=O)N2CCOCC2)nc2ccccc2c1=O	-3.2%	i	-20.7%	i	-1.1
CCOc1ccc2nc(C)cc(Nc3ccc4c(c3)OCCO4)c2c1	u	u	u	u	-99.6*
O=C(NC1=NCCS1)c1ccc(Cl)c(S(=O)(=O)N2CCc3ccccc32)c1	10.3%	13µM*	0.6%	u	0.0
COc1ccc(-n2nc(C(=O)N3CCC(N4CCCCC4)CC3)c3c4ccccc4n(C)c3c2=O)cc1	-18.9%	u	u	i	-18.7
COc1ccccc1C(=O)Nc1ccc2c(c1)CN(C(=O)CSC)CC2	13µM*	i	10.3µM*	25.9µM*	-1.2
c1ccc2c(c1)CCN(c1nc(CN3CCOCC3)nc3sc4c(c13)CCCC4)C2	-14.6%	u	-21.8%	u	-51.3*
Cc1ccc(NC(=O)N2CCN(Cc3ccc4c(c3)OCO4)CC2)cc1	-8.4%	20.6µM*	-15.7%	i	-17.6
COc1ccc(/C=C/C(=O)c2ccc3c4c(cccc24)CC3)cc1OC	u	16.4µM*	16.4µM*	u	-3.0
OCC1(Cc2ccc(Cl)cc2)CCN(CCCc2ccccc2)CC1	u	i	u	i	-77.3*
CN1CCN(c2nc(-c3cccnc3)nc3scc(-c4ccccc4)c23)CC1	u	i	-8.5%	i	-51.9*
O=C(c1cc2ccccc2oc1=O)N(Cc1ccco1)Cc1cccs1	6.4%	5.17µM*	1.1%	i	-24.9
CC(=O)N1c2ccc(S(=O)(=O)NCC3CCC(C(=O)Nc4ncccc4C)CC3)cc2CC1C (stereo not drawn)	0.8%	i	15.5%	i	9.1
CC1=CC(C)(C)N2C(=O)C(=Nc3ccc(O)cc3)c3cccc1c32	16.4µM*	i	25.9µM*	u	-52.6*
CCOC(=O)C1(C)Oc2cccnc2NC1=O (stereo not drawn)	3.1%	i	0.2%	i	-69.7*
CCOc1ccc(-c2nc[nH]c2[N+](=O)[O-])cc1	-0.3%	i	0.0%	i	-13.2
CCOC(=O)C1(Cc2cccc(OC)c2)CCN(Cc2ccc(OC)c(O)c2)CC1	-27.1%	i	-17.9%	i	u
SMILES	HT1080-NT tox	KB-V1 cytotox	HT1080 IDH1KD tx	KB-3-1 tox	IL1B secr inh
Cc1[nH]c2ccccc2c1C(=O)CSC(=S)N1CCCCC1	1.0%	13µM*	-13.5%	i	-29.2
Cc1cc(O)cc(O)c1/C=N/NC(=O)c1ccc2c(c1)OCCO2	u	u	13µM*	u	117.4
CN(C)c1ccc(/C=C(/NC(=O)c2ccccc2)C(=O)NCCN2CCOCC2)cc1	-0.7%	i	-4.0%	i	-6.0
O=C(Cn1nc(C(F)(F)F)c2c1CCC2)Nc1ccccc1C(F)(F)F	4.4%	i	5.6%	i	3.0
CCn1cc(S(=O)(=O)NCCc2ccc(OC)c(OC)c2)cn1	-0.7%	i	0.4%	i	-18.4
COC(=O)[C@H](CC(C)C)N(Cc1ccccc1)S(=O)(=O)N(Cc1ccccc1)[C@@H](CC(C)C)C(=O)OC	-1.0%	u	-2.6%	u	6.8
O=C(O)c1cc(-c2cccs2)nn1-c1cccc(Cl)c1	-8.2%	i	-3.2%	i	6.4
CCOC(=O)CSc1nnc(NC(=O)CN2CCCCC2)s1	26.3%	i	11.2%	i	3.0
CCOC(=O)N1CCC(N(CCOC)C(=O)Nc2ccc(Cl)c(Cl)c2)CC1	5.2%	u	-26.9%	i	-62.8*
COc1ccc(CN2CCC(Oc3ccc(C(=O)N4CCCC4)cc3)CC2)c(F)c1	0.9%	x	1.3%	x	-1.0
CCOC(=O)Nc1ccc(S(=O)(=O)N2CCC(C)CC2)cc1	-9.6%	20.6µM*	-12.3%	i	0.0
O=C(/C=C/[C@H]1O[C@@H](n2ccc(=O)[nH]c2=O)[C@H](O)[C@@H]1O)NCc1cccnc1	18.0%	i	26.1%	i	44.8
COc1ccc(-c2cc(C)no2)cc1S(=O)(=O)N1CCCCC1	-5.6%	i	-5.0%	i	11.1
COc1ccc(Cl)cc1C(=O)NCCCSc1ccccc1	6.2%	i	2.8%	i	-54.2*
O=C(Nc1ccc(N2CCOCC2)c(Cl)c1)c1ccc(Br)o1	u	u	-8.4%	i	-74.0*
CC(C)(C)OC(=O)N1CCC(c2c(C(=O)NCCN3CCC(Cc4ccccc4)CC3)cnn2-c2ccccc2)CC1	x	u	x	i	x

Screening data (PubChem)
